We go through 33 compounds from ChEMBL document CHEMBL3433997, “St. Jude Leishmania screening dataset” (2016).

SMILES strings stand for the structures.

Holding throughout (type): functional
Assay [1] addresses Solute carrier family 2, facilitated glucose transporter member 1 (Homo sapiens) (UniProt P11166). The assay is described as follows: ST_JUDE_LEISH: Cytotoxicity at 2uM final concentration against transgenic Leishmania Mexicana promastigotes LmGLUT1 that are glucose transport deficient and complemented with the human glucose transporter GLUT1. Activity is measured by DNA content using SYBR green in vitro.

The target of assay [2] is Hexose transporter 1 (Plasmodium falciparum) (UniProt O97467). The assay is described as follows: ST_JUDE_LEISH: Cytotoxicity at 2uM final concentration against transgenic Leishmania Mexicana promastigotes LmPfHT that are glucose transport deficient and complemented with the Plasmodium falciparum hexose transporter. Activity is measured by DNA content using SYBR green in vitro.

The target of assay [3] is Glucose transporter (Leishmania mexicana) (UniProt O61059). The assay is described as follows: ST_JUDE_LEISH: Cytotoxicity at 2uM final concentration against transgenic Leishmania Mexicana promastigotes LmGT2 that are glucose transport deficient and complemented with the L. Mexicana glucose transporter 2. Activity is measured by DNA content using SYBR green in vitro.

Chain of Solute carrier family 2, facilitated glucose transporter member 1 (Homo sapiens) (P11166 whole entry): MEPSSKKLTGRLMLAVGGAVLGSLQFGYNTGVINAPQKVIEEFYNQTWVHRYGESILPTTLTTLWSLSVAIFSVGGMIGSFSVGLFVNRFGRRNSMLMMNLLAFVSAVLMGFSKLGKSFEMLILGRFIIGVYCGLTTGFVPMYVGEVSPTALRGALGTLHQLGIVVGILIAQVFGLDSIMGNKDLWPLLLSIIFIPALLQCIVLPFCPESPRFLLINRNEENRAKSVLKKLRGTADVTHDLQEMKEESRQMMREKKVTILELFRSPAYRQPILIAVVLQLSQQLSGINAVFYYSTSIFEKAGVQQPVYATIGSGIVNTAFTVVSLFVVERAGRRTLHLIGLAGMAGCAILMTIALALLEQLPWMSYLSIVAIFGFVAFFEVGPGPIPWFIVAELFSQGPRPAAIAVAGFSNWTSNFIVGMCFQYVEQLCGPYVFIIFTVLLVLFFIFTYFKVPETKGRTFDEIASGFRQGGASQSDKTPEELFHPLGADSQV

A word on the inhibition: it is the change of the read-out against control, counted positive when it falls. Take `COc1ccc(Cn2ccc3c4c(N)nc(N)nc4ccc32)cc1`: the inhibition in assay [1] amounted to 97.9%; in assay [2], 89.3%; in assay [3] it was 90.1%.
For `Cc1cc(F)ccc1Oc1nc(Nc2ccc(N3CCOCC3)c(F)c2)nc2c1S(=O)(=O)CCC2` the same measures were 6.48%, 7.33% and 2.35%.
For `CCCCNc1cc(NCCCC)c2c(n1)[nH]c1ccccc12` the same measures were 18.4%, 16.6% and 4.43%.
For `Cc1ccc(-c2cc(C(=O)Nc3ccc(S(=O)(=O)N4CCOCC4)cc3)[nH]n2)c(O)c1C`, in that order: 4%, 0.56% and -1.4%.
As to `N#Cc1cccc(C(=O)NC2CCN(c3ccnc(Nc4ccc(F)cc4)n3)C2)c1` (centres undefined), the results for the inhibition in assay [1], in assay [2] and in assay [3] were 2.56%, 2.47% and 0.63%, respectively.
In the case of `CC(=O)c1ccccc1OCCSc1nnc(Cc2cccs2)n1C1CCCCC1`, the inhibition in assay [1] is 1.7%; in assay [2], 2.09%; in assay [3], 1.75%.
As to `Cc1ccc(NC(=O)Nc2ccccc2F)cc1-c1ccc(C(=O)Nc2ccncc2)cc1`, the inhibition in assay [1] came out at 1.42%; in assay [2] it was 1.06%; in assay [3], 0.59%.
Consider `O=C(Nc1ccc2c(c1)CCN2C1CCN(Cc2cccc(C(F)(F)F)c2)C1)c1ccco1` (centres undefined), for which the inhibition in assay [1] is -2.78%; in assay [2] it was 0.28%; in assay [3], -0.47%.
For `COc1ccc(CNCc2ccc(-c3ccc(CNCCc4ccccc4)cn3)cc2)cn1` the same measures were 0.68%, -0.51% and 1.46%.
For `CC1(C)C(=O)Nc2ccccc2N1C(=O)CN1CCN(c2ccccc2O)CC1` the same measures were 0.51%, -0.55% and -3.82%.
Turning to `Cc1cccc2nc(-c3cccc(-c4cccc(CNCCN5CCNCC5)c4)c3)[nH]c12`, the inhibition in assay [1] was 0.34%; in assay [2], -3.8%; in assay [3], 0.48%.
For `COc1cc(OCCCCCCON2C(=N)N=C(N)NC2(C)C)cc(OC)c1OC`, in that order: 7.66%, 8.02% and 6.93%.
`O=C(N1CCN(c2ccc(C(F)(F)F)cc2[N+](=O)[O-])CC1)C(Cl)(Cl)Cl`: the inhibition in assay [1] is 3.26%; in assay [2], 3.64%; in assay [3] it was 1.86%.
For `CN(CC(=O)Nc1cc(C(F)(F)F)ccc1-n1cncn1)Cc1ccc2ccccc2c1`, in that order: 2.14%, 1.25% and 1.8%.
For `CCc1cn(C)c2c(N3CCCC3=O)cc(C(=O)N[C@@H](Cc3ccccc3)[C@H](O)CNC(C)(C)c3cccc(OC)c3)cc12` the same measures were 4.6%, 2.52% and 7.65%.
For `COc1ccc(-c2ccc(NC(=O)c3ccc(C#N)cc3)c(F)c2)cc1CN(C)CCN(C)C`, in that order: 0.85%, -0.56% and 0.45%.
As for `Cc1cc(Oc2cc(NC(=O)c3sc4ncn(Cc5ccccc5F)c(=O)c4c3C)cc([N+](=O)[O-])c2)ccc1Cl`, the inhibition in assay [1] stood at 1.2%; in assay [2] it was 1.84%; in assay [3] it was 1.68%.
For `Cc1nn(-c2ccccc2)c2nc(-c3ccccc3)cc(C(=O)N3CCOCC3)c12`, in that order: 1.26%, 0.16% and -2.24%.
For `Cc1nc(C)c(-c2ccc(-c3ccc(F)cc3)cc2)c(O)c1Br` the same measures were 0.18%, -0.09% and -1.77%.
For `CCC(C)c1ccc(O)c(NC(=O)c2cncc(Br)c2)c1` (centres undefined) the same measures were -0.89%, 0.04% and -2.07%.
In the case of `COc1ccccc1CCNc1nc(C)cc(N[C@@H](Cc2ccccc2)C(=O)Nc2ccccc2)n1`, the results for the inhibition in assay [1], in assay [2] and in assay [3] were 12%, 10.7% and 8.65%, respectively.
For `O=C(CCc1c[nH]cn1)Nc1cccc(-c2ccc(-c3nc4ccccc4[nH]3)s2)c1` the same measures were 2.18%, 4.04% and 1.88%.
For `Cc1noc(C)c1-c1ccc2c(Nc3cccc4c3-c3ccccc3C4=O)c(C(=O)NCc3ccccc3I)cnc2c1` the same measures were 3.15%, 2.33% and 6.11%.
For `COc1cccc(C2=CC(C)(C)Oc3cc(OCCN(C)C)ccc32)c1` the same measures were 0.35%, -3.47% and 4.3%.
`O=C(NC1CCC(CCN2Cc3cccc(C(F)(F)F)c3C2)CC1)c1cccc(-c2cccnc2)c1` (centres undefined): the inhibition in assay [1] came to 3.38%; in assay [2], 1.73%; in assay [3], 2.16%.
For `CCOC(=O)c1ccc(N=C2SC(=Cc3cc(Br)ccc3O)C(=O)N2C)cc1` the same measures were 3.33%, 1.81% and 3.81%.
For `O=C(c1ccc(-c2cccc(-c3nc4cc(F)ccc4[nH]3)c2)cc1)N1CCCCC1CN1CCC(O)C1` (centres undefined) the same measures were 4.71%, 4.55% and 3.96%.
On to `CCc1cc(-c2onc(C(F)(F)F)c2-c2ccccc2)c(O)cc1OC`, for which the inhibition in assay [1] turned out to be 3.95%; in assay [2], 3.34%; in assay [3], 7.43%.
Take `CN1CCC(N2CCN(Cc3ccc(-c4cccc(-c5nc6cc(F)ccc6[nH]5)c4)cc3)CC2)CC1`: the inhibition in assay [1] worked out at 2.39%; in assay [2], 2.13%; in assay [3], 2.94%.
For `Cc1ccc(NC(=O)NC2CCN(CCCCCNC(=O)/C=C/c3ccc(Cl)c(Cl)c3)CC2)cc1` the same measures were 0.42%, 1.16% and -5.98%.
For `Cc1nc(N)nc(N)c1-c1ccc(Cl)cc1` the same measures were 3.05%, 2.21% and 2.37%.
For `CC1(C)CC(NCCCCCCCOc2ccc(OCc3ccccc3)cc2)CC(C)(C)N1` the same measures were 103%, 102% and 55.4%.
As for `CC(Nc1nncc(-c2cccc(F)c2)n1)c1ccc(F)cc1` (centres undefined), the inhibition came to 11.7% in assay [1], 9.2% in assay [2] and 10.7% in assay [3].
